# In the library only some 2.3% were active in any assay of this set; here they are far more common.
# ATXN2 expr inh: inhibitors of ATXN2 expression | HEK-293 ATXN2-luciferase reporter, luminescence, 24 h | Potency, µM (titrated, usually from 57 µM), for inactives: top-dose activity change, negative = inhibition, usual class: inhibitors | 360,000 tested, 0.72% active; also: % is scaled to controls: 0 for no effect and ±100 for the full control effect; nearly all actives have a fitted effect of over 55% in size
#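 qHTS (up to 57 uM final) was run with 24 h compound exposure of reporter cells at 37 °C. Each well was multiplexed: SteadyGlo luminescence measured ATXN2-luciferase expression after a fluorogenic Gly-Phe-AFC viability readout (25 uM final).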
# S2 tox: cell viability loss in ATXN counter-screen; Potency, µM (top dose mostly 56.7 µM), hits mostly cytotoxic; S2 cells (HEK-293 line with an ATXN2-luciferase reporter) viability, CellTiter-Fluor protease fluorescence, 24 h; 400,000 tested, 0.49% active; also: nearly all actives have a fitted effect of over 40% in size
# TGFb inhibitor: blocks TGF-b signaling; HepG2 CAGA-GFP TGF-b/SMAD3 reporter, GFP fluorescence, 18 h; TGF-beta stimulated, 500 pg/mL final; Potency, µM (series often up to 46.1 µM), inactives show at the top dose activity, negative = inhibition, usual class: inhibitors; 410,000 tested, 1.2% active; also: % is scaled to controls: 0 for no effect and ±100 for the full control effect; nearly all actives have a fitted effect of over 65% in size
#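 Inhibition of TGF-beta-driven CAGA-GFP reporter expression in HEPG2 cells is measured by cellular GFP fluorescence after 18 h stimulation with 500 pg/mL recombinant TGF-beta in 1% FBS medium at 37 degrees C.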
# HepG2 tox-1: HepG2 cytotoxicity, counter-screen for TGF-b inhibitors; HepG2 CAGA-GFP viability, ATP luminescence, 18 h; Potency, µM (doses to about 46.1 µM), for the others: top-dose activity change, negative = cytotoxicity, actives largely listed as cytotoxic; 410,000 tested, 0.76% active; AID 588856
#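 HepG2 CAGA-GFP cells (1000/well, DMEM with 1% FBS) received compound, then TGF-beta at 500 pg/mL final, and were incubated 18 hours at 37 degrees C. Viability was read by CellTiter-Glo luminescence. Media-only wells were set as complete cell-killing and DMSO as no toxicity.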
# TGFb confirm: TGF-b pathway inhibition, cherry-pick retest | shares compounds with TGFb inhibitor | HepG2 CAGA-GFP TGF-b reporter, GFP fluorescence, 18 h; cells stimulated with TGF-beta, 500 pg/mL | Potency, µM (titrated, usually from 46.1 µM), for the others: at the top dose activity, negative = inhibition, hits mostly inhibitors | 1,600 tested, 63% active; also: % is scaled to controls: 0 for no effect and ±100 for the full control effect; nearly all actives have a fitted effect of over 65% in size
# HepG2 tox-2: toxic to HepG2 cells in TGF-b counterscreen | shares compounds with TGFb inhibitor | HepG2 CAGA-GFP viability, ATP luminescence, 18 h; cells stimulated with TGF-beta, 500 pg/mL | Potency, µM (highest dose often 46.1 µM), for the others: top-dose activity, negative = cytotoxicity, actives largely listed as inhibitors | 1,600 tested, 27% active | AID 720535; also: % is scaled to controls: 0 for no effect and ±100 for the full control effect; nearly all actives have a fitted effect of over 70% in size
# CCL64 TGFb inh: orthogonal confirmation of TGF-b inhibitors in CCL64 cells; shares compounds with TGFb inhibitor; CCL64 CAGA-GFP reporter, TGF-b stimulated, GFP fluorescence, 18 h; Potency, µM (highest dose often 46.1 µM), for the others: at the top dose activity, negative = inhibition, hits mostly inhibitors; 1,600 tested, 41% active; also: nearly all actives have a fitted effect of over 65% in size
# TGFb COP inh: blocks TGF-b signaling in HepG2 COP reporter; AID 720537; 1,600 tested, 3% active; HepG2 COP-GFP TGF-b reporter, GFP fluorescence, 18 h; cells stimulated by added recombinant TGF-beta; Potency, µM (highest dose often 46.1 µM), inactives show at the highest dose activity, negative = inhibition, actives largely listed as inhibitors; shares compounds with TGFb inhibitor; also: nearly all actives have a fitted effect of over 70% in size
# An asterisk follows results filed as active; i = inactive; ? = inconclusive; · = no result given. Calls follow the shape of the dose curve; as a rule, active = well fitted curve in the direction sought with a large enough effect; inconclusive = small, poorly fitted or top-dose-only effect, or another doubt; inactive = no such curve, though single readings can be large; an effect the other way counts as inactive or inconclusive. Potency is read from the fitted curve at half-maximal effect.
SMILES,ATXN2 expr inh,S2 tox,TGFb inhibitor,HepG2 tox-1,TGFb confirm,HepG2 tox-2,CCL64 TGFb inh,TGFb COP inh
Cc1ccc(C(=O)Nc2nc(-c3ccccn3)cs2)s1,?,i,?,-8%,·,·,·,·
CCO[C@@H]1O[C@H](C(COCc2ccccc2)OCc2ccccc2)[C@H](OCc2ccccc2)[C@H]1O (stereo partly drawn),-18%,i,·,·,·,·,·,·
COc1ccc(-c2nn3c(-c4cc(-c5ccccc5)n[nH]4)nnc3s2)cc1,·,·,-7%,-14%,·,·,·,·
COc1ccc(CN2CCN(c3ncnc4scc(-c5ccc(F)cc5)c34)CC2)cc1,?,i,11µM*,-26%,21µM*,?,?,41%
Cc1ccccc1CS(=O)(=O)c1ncc(Cl)c(C(=O)Nc2ccc(F)cc2)n1,·,·,10µM*,22µM*,?,?,3.7µM*,?
Cc1[nH]n(-c2ccc([N+](=O)[O-])cc2)c(=O)c1C=NCCc1c[nH]c2ccccc12,-15%,i,11%,-40%,·,·,·,·
Fc1ccc(/C=C/c2ccc3ccccc3n2)cc1,·,·,?,-30%,·,·,·,·
COc1ccc(-c2nnc(SCC(=O)Nc3cccc(Cl)c3C)nc2-c2ccc(OC)cc2)cc1,1%,i,-13%,7%,·,·,·,·
COc1cc2nc(N3CCCC(O)C3)c(CNCc3ccccc3C(F)(F)F)cc2c(OC)c1OC (stereo not drawn),·,i,·,·,·,·,·,·
CCC1CCCCN1Cc1nc2c(c(=O)n(C)c(=O)n2C)n1Cc1c(F)cccc1Cl (stereo not drawn),·,·,4%,-5%,·,·,·,·
O=C(Nc1ccccc1Cl)c1ccc2c(=O)n3c(nc2c1)CCC3,-22%,?,11%,7%,·,·,·,·
CC1(C(=O)NCc2cccc3ccccc23)CCN1C(=O)C1(c2ccccc2)CCCC1 (stereo not drawn),-18%,i,13µM*,-6%,13µM*,?,?,45%
Oc1ccc(C[C@H]2CNC(=S)N2CC2CCCN2C[C@H](Cc2ccccc2)N2C[C@H](Cc3ccc(O)cc3)N(CC3CCCCC3)C2=S)cc1 (stereo partly drawn),?,?,5.6µM*,-52%,15µM*,?,4.1µM*,30%
CC[C@]12c3[nH]c4ccc(Cl)cc4c3CCN1C(=O)[C@@H](CC(=O)NCc1cccc(C(F)(F)F)c1)C[C@@H]2C(=O)N1CCN(C(=O)c2ccco2)CC1,?,28µM*,13µM*,6%,16µM*,?,10µM*,64%
CCn1c(-c2ccccc2F)nc2cc(NC(C)=O)cc(C(=O)N(C)Cc3c(C)nc4ccccn34)c21,·,i,·,·,·,·,·,·
CCOC(=O)C1=CCN(S(=O)(=O)c2ccccc2F)C1c1cccc(Cl)c1 (stereo not drawn),-22%,?,11µM*,-18%,?,3%,?,-1%
COCCn1c(SCc2nc3scc(-c4ccc(Cl)cc4)c3c(=O)[nH]2)nnc1-c1cccc(C)c1,-23%,?,10µM*,-25%,13µM*,?,?,32%
Brc1ccc(/C=N/Nc2ccccn2)cc1,62%,i,?,-22%,·,·,·,·
C=C(C)COc1ccc(-c2[nH]ncc2-c2ccc(OC)cc2)c(O)c1,·,?,8.9µM*,-122%,?,?,23µM*,?
CC(C)NC(=O)c1ccc(C=O)cc1,5%,i,·,·,·,·,·,·
O=[N+]([O-])c1cnc(Sc2ccncn2)s1,·,3.2µM*,2.2µM*,-109%,3.7µM*,2.9µM*,2.1µM*,3.7µM*
O=C(COc1ccc(-c2nnc(N3CCCCC3)c3ccccc23)cc1)N1CCCCC1,-26%,i,18µM*,-32%,23µM*,-20%,-35%,2%
CCCOCc1ccc(O)c2ncccc12,?,i,?,-9%,·,·,·,·
COc1ccc(CN2CCCC(c3nc(-c4ccncc4)ncc3-c3ccccc3)C2)cc1OC (stereo not drawn),·,i,·,·,·,·,·,·
Cc1ccc(NC(=O)c2ccccc2NS(=O)(=O)c2ccc(Cl)s2)cc1S(=O)(=O)N1CCOCC1,?,?,?,-51%,13µM*,?,8.2µM*,61%
Cc1ccc(S(=O)(=O)Nc2ccc3c(c2)OCCO3)cc1,-4%,i,?,-35%,·,·,·,·
CCOC(=O)C1CCCN(C(=O)Cn2c(=O)cc(C)c3c(C)nn(C)c32)C1 (stereo not drawn),-19%,i,?,-12%,·,·,·,·
CC[C@]12c3[nH]c4cc(-c5ccco5)ccc4c3CCN1C(=O)[C@@H](CC(=O)NC/C=C(\C)CCC=C(C)C)C[C@@H]2C(=O)N1CCN(C(=O)c2ccco2)CC1,?,i,10µM*,-20%,10µM*,-13%,13µM*,2%
COc1ccccc1NC(=S)N=Nc1c(O)[nH]c2ccc(Br)cc12,·,?,?,11%,?,?,3.3µM*,-3%
CC(=O)Nc1ccc2c(c1)-c1ccc(F)cc1C2,-19%,i,10µM*,-8%,?,?,0%,71%
